Assay results published in ChEMBL document CHEMBL3988442, “University of Dundee, Small-Polar-MMV Screening Library” (2021).
For some of these results: Results with a measured potency or affinity are listed apart.

Tests used:
[1] = target: T1, Methionyl-tRNA synthetase, putative (Leishmania donovani (strain BPK282A1)) (UniProt E9BF75); test: Leishmania donovani Methionine tRNA synthetase (LdMetRS):v7. Dose response assay; assay type: functional; parameters: conc 80 nM, time 150 minutes
T1 sequence (whole entry): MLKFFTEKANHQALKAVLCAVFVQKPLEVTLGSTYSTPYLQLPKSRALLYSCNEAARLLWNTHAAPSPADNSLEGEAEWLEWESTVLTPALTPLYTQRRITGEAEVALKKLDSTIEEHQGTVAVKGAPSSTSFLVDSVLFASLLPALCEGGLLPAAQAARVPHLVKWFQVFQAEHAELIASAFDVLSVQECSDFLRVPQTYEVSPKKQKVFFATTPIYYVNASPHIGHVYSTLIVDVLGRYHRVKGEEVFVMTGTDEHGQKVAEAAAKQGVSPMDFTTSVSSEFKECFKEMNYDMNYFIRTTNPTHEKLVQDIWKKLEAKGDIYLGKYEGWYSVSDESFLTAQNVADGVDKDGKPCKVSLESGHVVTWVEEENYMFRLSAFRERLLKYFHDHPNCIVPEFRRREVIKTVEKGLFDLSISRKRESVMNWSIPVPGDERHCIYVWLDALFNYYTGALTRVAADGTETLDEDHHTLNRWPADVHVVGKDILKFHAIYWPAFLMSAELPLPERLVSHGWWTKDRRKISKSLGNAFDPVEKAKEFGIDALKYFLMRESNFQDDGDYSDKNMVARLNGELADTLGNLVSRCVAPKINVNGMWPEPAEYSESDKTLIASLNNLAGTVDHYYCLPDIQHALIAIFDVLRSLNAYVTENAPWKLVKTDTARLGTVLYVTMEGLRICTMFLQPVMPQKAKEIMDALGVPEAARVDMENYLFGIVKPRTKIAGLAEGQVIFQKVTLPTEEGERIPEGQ

[2] = target: AMP-activated protein kinase, AMPK (Homo sapiens) (UniProt P54646+O43741+P54619+Q9UGJ0+Q9Y478+Q13131+Q9UGI9); test: AMP-dependent Kinase enzyme assay. An in vitro enzyme assay that detects ADP turnover that is directly proportional to AMPK activity. This uses naive AMPK that is activated during the assay with MK-8722; assay type: functional; parameters: scale not given: direction of the effect not stated beside the values; settings: 30 µM
[3] = target: Protein translocase subunit SecA (Escherichia coli (strain K12)) (UniProt P10408); test: Assay to Identify E. coli SecA ATPase Inhibitors; assay type: functional; parameters: scale not given: direction of the effect not stated beside the values; settings: 30 µM
[4] = target: T2, Ubiquitin-activating enzyme e1, putative (Leishmania donovani (strain BPK282A1)) (UniProt E9BSI1); test: Leishmania donovani Ubiquitin Activating Enzyme (LdE1); assay type: functional; parameters: scale not given: direction of the effect not stated beside the values; settings: 30 µM
T2 sequence (whole entry): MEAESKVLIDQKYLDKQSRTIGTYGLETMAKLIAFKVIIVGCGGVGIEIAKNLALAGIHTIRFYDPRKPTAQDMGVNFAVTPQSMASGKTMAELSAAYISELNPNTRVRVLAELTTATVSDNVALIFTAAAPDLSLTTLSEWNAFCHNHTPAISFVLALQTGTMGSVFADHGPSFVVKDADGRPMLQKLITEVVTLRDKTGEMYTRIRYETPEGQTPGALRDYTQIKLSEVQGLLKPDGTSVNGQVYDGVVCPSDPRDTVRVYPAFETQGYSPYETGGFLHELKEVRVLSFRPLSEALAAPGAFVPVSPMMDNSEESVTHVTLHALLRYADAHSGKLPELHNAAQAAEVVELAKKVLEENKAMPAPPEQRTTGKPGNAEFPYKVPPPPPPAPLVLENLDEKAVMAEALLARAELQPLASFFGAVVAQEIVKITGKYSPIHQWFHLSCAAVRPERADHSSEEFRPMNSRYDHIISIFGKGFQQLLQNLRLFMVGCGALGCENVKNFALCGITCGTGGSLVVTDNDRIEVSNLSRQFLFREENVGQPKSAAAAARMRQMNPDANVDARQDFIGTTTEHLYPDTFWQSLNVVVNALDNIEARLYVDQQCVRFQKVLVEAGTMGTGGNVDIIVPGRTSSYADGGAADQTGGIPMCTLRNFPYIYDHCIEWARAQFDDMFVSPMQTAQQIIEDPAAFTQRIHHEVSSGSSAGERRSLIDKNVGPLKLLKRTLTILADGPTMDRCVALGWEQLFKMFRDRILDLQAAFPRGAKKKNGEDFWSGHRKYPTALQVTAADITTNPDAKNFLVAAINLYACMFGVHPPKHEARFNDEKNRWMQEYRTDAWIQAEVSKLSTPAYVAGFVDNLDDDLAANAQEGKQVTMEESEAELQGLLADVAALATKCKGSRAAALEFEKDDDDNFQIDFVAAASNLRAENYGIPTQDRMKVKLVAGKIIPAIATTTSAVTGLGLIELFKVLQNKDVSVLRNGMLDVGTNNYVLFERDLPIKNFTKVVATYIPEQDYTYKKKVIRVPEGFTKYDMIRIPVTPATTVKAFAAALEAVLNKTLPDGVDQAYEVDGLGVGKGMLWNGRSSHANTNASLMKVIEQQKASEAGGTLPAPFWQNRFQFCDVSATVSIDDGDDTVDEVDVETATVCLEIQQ

[5] = target: Sialic acid-binding Ig-like lectin 9 (Homo sapiens) (UniProt Q9Y336); test: Hs-Siglec9 ALPHAscreen SOP 20170721; parameters: scale not given: direction of the effect not stated beside the values; settings: 10 µM
[6] = test system: Trypanosoma cruzi; test: Trypanosoma cruzi phosphomannomutase and mannose-1-phosphate guanylyltransferase assay; assay type: functional; parameters: scale not given: direction of the effect not stated beside the values; settings: 10 µM
[7] = target: T3, Arginase-2, mitochondrial (Homo sapiens) (UniProt P78540); test: in vitro enzyme assay to detect the production of urea directly proportional to the activity of Arginase II; assay type: functional; parameters: scale not given: in the data most compounds retested in dose-response had high values
T3 sequence (whole entry): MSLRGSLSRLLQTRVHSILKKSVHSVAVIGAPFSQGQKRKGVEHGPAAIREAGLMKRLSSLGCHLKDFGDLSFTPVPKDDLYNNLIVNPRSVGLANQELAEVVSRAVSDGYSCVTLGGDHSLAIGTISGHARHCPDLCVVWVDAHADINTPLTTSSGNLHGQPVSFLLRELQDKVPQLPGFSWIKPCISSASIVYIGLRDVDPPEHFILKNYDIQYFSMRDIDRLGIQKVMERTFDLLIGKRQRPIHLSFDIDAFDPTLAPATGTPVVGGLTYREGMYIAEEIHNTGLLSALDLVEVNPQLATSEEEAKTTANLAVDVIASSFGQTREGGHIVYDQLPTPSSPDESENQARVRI

[8] = target: T4, Proteasome subunit beta (Trypanosoma cruzi) (UniProt O96673); test: Trypanosoma cruzi proteasome chymotrypsin-like activity (TcProtChymo) assay.; assay type: functional; parameters: scale not given: in the data most compounds retested in dose-response had high values; settings: 9.37 µM
T4 sequence (whole entry): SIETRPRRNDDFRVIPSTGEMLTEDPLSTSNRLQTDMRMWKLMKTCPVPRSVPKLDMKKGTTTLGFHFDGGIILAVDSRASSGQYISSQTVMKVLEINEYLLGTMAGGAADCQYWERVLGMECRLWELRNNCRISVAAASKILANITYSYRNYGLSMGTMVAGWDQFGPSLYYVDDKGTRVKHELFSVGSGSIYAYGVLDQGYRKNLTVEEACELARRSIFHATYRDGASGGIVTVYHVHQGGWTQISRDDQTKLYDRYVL

[9] = species on record: Homo sapiens; test: To identify inhibition of the IFN signalling (Jak-Stat) pathway via expression of an eGFP reporter gene under the control of an IFN-stimulated response element (ISRE) containing MxA promoter.; assay type: functional; parameters: scale not given: direction of the effect not stated beside the values; settings: 30 µM
[10] = target: T5, Tyrosyl-tRNA synthetase, putative (Trypanosoma cruzi (strain CL Brener)) (UniProt Q4DSP6); test: Trypanosoma cruzi tyrosyl tRNA synthetase (TcYRS) _High Tyrosine SOP; assay type: functional; parameters: scale not given: in the data most compounds retested in dose-response had high values; settings: 30 µM
T5 sequence (whole entry): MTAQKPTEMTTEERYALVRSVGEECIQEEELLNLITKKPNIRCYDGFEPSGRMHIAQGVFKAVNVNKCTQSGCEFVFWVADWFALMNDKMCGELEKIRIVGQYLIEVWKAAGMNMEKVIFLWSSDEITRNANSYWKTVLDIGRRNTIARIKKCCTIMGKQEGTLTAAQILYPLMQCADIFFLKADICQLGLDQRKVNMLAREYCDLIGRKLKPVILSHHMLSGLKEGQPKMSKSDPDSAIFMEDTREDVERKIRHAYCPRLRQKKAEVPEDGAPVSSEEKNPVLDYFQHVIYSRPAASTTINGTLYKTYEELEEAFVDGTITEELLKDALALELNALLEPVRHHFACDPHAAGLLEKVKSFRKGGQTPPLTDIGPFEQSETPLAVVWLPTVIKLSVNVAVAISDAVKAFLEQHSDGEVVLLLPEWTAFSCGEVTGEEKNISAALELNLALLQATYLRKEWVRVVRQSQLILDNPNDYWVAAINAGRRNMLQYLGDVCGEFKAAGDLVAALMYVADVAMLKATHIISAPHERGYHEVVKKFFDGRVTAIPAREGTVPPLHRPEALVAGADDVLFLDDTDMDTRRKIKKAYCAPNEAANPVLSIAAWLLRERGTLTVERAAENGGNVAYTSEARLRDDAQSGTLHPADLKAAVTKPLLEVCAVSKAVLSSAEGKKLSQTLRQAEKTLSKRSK

[11] = target: T5, Tyrosyl-tRNA synthetase, putative (Trypanosoma cruzi (strain CL Brener)); test: Trypanosoma cruzi tyrosyl tRNA synthetase (TcYRS) SOP; assay type: functional; parameters: scale not given: direction of the effect not stated beside the values; settings: 30 µM
[12] = target: Chromo domain-containing protein 1 (Saccharomyces cerevisiae (strain ATCC 204508 / S288c) (Baker's yeast)) (UniProt P32657); test: ScCHD-1 Enzyme Inhibition Assay; assay type: functional; parameters: scale not given: in the data most compounds retested in dose-response had high values; settings: 30 µM
Chromo domain-containing protein 1 (Saccharomyces cerevisiae (strain ATCC 204508 / S288c) (Baker's yeast)), sequence (P32657 whole entry, the tested form may be a part): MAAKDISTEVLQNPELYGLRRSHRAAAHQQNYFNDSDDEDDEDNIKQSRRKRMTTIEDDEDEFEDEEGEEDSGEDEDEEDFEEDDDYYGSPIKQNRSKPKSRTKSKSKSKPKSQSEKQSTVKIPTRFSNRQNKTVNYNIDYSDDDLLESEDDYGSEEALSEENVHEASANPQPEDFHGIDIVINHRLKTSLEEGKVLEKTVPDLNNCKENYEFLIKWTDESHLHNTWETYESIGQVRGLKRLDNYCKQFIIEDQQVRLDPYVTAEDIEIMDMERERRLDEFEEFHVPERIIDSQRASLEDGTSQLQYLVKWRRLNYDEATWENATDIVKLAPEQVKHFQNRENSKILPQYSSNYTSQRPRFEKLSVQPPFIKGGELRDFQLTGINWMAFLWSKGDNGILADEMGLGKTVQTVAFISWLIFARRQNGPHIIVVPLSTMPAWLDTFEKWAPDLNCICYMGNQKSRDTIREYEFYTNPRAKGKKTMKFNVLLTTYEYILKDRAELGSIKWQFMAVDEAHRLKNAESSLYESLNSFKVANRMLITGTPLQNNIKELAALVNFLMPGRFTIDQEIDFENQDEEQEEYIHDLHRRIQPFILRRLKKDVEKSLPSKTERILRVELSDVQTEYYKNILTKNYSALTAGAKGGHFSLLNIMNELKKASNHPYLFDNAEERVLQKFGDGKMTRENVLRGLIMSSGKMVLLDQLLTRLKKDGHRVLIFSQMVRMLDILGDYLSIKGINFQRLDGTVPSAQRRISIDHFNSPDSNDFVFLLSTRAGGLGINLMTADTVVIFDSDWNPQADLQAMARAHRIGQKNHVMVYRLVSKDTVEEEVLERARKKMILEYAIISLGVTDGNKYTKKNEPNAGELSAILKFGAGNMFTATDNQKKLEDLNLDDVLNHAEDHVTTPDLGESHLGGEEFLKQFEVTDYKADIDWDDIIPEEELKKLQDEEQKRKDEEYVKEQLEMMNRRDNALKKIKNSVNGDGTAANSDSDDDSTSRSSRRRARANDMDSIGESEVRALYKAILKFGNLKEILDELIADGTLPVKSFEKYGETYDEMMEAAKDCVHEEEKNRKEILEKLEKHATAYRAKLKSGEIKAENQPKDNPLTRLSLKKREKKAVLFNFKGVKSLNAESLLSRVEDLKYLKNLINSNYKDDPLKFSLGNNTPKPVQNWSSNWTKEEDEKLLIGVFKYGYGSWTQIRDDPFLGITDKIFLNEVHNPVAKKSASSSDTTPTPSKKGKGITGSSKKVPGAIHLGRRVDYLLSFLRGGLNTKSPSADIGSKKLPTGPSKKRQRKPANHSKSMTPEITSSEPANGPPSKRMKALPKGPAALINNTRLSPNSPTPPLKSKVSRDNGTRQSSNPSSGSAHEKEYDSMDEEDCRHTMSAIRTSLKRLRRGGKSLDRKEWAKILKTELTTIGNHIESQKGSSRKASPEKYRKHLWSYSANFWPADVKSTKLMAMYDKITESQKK

Protein translocase subunit SecA (Escherichia coli (strain K12)), sequence (P10408 whole entry): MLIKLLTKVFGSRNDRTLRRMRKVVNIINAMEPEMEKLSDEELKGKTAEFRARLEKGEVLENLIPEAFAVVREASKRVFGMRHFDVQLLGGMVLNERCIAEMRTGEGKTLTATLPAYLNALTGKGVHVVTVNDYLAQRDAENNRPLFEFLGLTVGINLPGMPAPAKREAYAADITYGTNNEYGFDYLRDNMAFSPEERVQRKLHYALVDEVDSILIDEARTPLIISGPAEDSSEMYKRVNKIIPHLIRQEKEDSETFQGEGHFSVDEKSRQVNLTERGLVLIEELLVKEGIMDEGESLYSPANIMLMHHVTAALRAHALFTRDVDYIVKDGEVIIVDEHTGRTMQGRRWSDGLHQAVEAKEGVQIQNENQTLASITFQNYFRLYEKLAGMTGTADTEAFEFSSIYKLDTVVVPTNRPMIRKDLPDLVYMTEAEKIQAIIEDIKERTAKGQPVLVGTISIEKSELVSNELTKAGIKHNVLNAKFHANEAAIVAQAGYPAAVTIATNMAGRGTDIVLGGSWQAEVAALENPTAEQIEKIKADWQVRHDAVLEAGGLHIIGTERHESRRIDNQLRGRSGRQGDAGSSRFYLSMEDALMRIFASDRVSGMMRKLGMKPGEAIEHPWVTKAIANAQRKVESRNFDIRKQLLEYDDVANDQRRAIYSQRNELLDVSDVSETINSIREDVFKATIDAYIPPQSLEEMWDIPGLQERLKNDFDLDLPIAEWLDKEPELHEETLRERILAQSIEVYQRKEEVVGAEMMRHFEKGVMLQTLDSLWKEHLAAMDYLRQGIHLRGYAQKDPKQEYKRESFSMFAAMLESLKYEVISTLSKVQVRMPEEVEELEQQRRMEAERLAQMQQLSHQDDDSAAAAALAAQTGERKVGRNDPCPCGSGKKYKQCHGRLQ
Sialic acid-binding Ig-like lectin 9 (Homo sapiens), sequence (Q9Y336 whole entry): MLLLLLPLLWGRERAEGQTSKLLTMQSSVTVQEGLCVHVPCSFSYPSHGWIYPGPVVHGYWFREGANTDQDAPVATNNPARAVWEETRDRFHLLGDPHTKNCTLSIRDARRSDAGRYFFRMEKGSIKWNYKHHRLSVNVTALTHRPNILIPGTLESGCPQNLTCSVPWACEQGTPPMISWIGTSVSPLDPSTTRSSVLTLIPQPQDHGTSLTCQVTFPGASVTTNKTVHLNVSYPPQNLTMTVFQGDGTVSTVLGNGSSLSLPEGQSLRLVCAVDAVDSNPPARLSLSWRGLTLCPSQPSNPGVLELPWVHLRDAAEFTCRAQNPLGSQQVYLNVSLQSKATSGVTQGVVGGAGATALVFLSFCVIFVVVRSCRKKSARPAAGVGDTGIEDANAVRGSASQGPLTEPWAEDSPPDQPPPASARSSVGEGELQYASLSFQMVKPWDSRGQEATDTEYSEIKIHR

SMILES	PXC50 ([1]; MAX_EFFECT 1.767676768)	PXC50 ([1]; MAX_EFFECT 2.040816327)	Percent Effect [2]	PXC50 ([1]; MAX_EFFECT 6.650831354)	PXC50 ([1]; MAX_EFFECT 11.79577465)	Percent Effect [3]	Percent Effect [4]	Percent Effect [5]	Percent Effect [6]	Percent Effect ([7]; 33.3 µM)	Percent Effect [8]	Percent Effect [9]	Percent Effect [10]	Percent Effect [11]	Percent Effect [12]	Percent Effect ([7]; 30 µM)
Cc1c(C(=O)O)sc2nc(Cc3ccccc3)nc(N)c12	< 4	< 4	4.73%	–	–	–	–	–	–	–	–	–	–	–	–	–
Cc1nnc(NCC2(c3ccccc3)CC2)c(C#N)c1C	–	–	-11.8%	< 4	< 4	-6.81%	0%	5.06%	-3.09%	1.43%	8.1%	13%	-0.529%	4.88%	-4.42%	–
Cc1cc(CNC(=O)N2CCN(c3ccccc3)CC2)no1	–	–	2.37%	–	–	-3.75%	5.41%	0.348%	0%	4.17%	10.6%	-2.92%	9.9%	3.66%	-1.36%	3.78%
CCC(C(=O)NCc1ccncc1)N(c1ccc(OC)cc1)S(C)(=O)=O (centres undefined)	–	–	-7.64%	–	–	-4.48%	2.67%	14%	4.97%	3.65%	2.27%	6.36%	4.92%	8.64%	-13.6%	2.7%
CN(C)C(=O)[C@@H]1CCO[C@@H]2CCN(Cc3ccccc3)C[C@@H]21	–	–	-0.272%	–	–	-1.18%	2.7%	-1.07%	-6.45%	2.92%	20.5%	10%	7.92%	8.54%	-0.0601%	-1.62%
Cn1cc(CC2CCN(C(=O)NCc3cn4ccsc4n3)C2)cn1 (centres undefined)	–	–	-5.79%	–	–	-6.21%	13.2%	-0.407%	5.36%	-18.9%	12.2%	4.6%	6.38%	18.2%	-14.5%	2.7%
